# Test results from PubChem BioAssay AID2284075 (EPA ToxCast).
# Calls of active or inactive are those of the source. How the source made its calls: active means hit-call score of the fitted dose curve at least 0.9, where 1 is the maximum; inactive means score below 0.9.
# Target: human Aurora-A (AURKA) Other Protein Kinase, AURKA (gene 6790) (UniProt O14965)
# Assay: ERF_FR_ENZ_hAURKA: Eurofins (ERF) Enzymatic Radiometric [10 uM ATP] KinaseProfiler LeadHunter Assay for human Aurora-A (AURKA) Other Protein Kinase
# Description: ERF_FR_ENZ_hAURKA is a biochemical, single-readout assay that uses extracted gene-proteins in a cell-free assay. Measurements were taken 0.25 hour after chemical dosing in a 96-well plate. See Aurora-A Human Other Protein Kinase Enzymatic LANCE Assay [Km ATP], Cerep.ERF_FR_ENZ_hAURKA is an assay component calculated from the ERF_FR_ENZ_hAURKA assay. It is designed to measure enzyme activity using a type of enzyme reporter as detected by fluorescence intensity with LANCE technology.Data from the assay component ERF_FR_ENZ_hAURKA was analyzed at the assay endpoint, ERF_FR_ENZ_hAURKA, in the positive analysis fitting direction relative to DMSO as the negative control and baseline of activity. Using a type of enzyme reporter, loss-of-signal activity can be used to understand changes in enzymatic activity as they relate to gene AURKA. To generalize the intended target to other relatable targets, this assay endpoint is annotated to the kinase intended target family, where the subfamily is serine/threonine kinase.
# Aurora-A (h) is incubated with 8 mM MOPS pH 7.0, 0.2 mM EDTA, 200 uM LRRASLG (Kemptide), 10 mM MgAcetate and [gamma-33P]-ATP (specific activity and concentration as required). The reaction is initiated by the addition of the Mg/ATP mix. After incubation for 40 minutes at room temperature, the reaction is stopped by the addition of phosphoric acid to a concentration of 0.5%. […]
# human Aurora-A (AURKA) Other Protein Kinase, AURKA (gene 6790), sequence (O14965 whole entry, looked up): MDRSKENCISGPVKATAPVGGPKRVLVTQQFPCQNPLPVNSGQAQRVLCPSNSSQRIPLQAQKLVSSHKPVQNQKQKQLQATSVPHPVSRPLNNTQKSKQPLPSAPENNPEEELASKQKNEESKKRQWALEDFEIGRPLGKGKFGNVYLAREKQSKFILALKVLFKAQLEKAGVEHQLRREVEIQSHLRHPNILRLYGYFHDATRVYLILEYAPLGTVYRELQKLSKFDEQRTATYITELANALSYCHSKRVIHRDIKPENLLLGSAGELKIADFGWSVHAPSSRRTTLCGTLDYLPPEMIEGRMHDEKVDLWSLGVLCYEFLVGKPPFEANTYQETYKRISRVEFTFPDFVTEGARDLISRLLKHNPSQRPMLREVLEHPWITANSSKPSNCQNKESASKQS
row,Compound,outcome
1,O=C(/C=C/c1ccc(O)cc1)CC(=O)/C=C/c1ccc(O)cc1,inactive
